# Only some compounds are listed: those with a hit (about 2.8% of all), similar ones and a draw of the others.
# MITF act = activators of MITF-driven TRPM1 promoter activity in SK-MEL-5 cells | 300,000 compounds, 0.75% hits | AID 588334 | activation, % at 12.5 µM | SK-MEL-5 TRPM1-promoter luciferase, 24 h; % of positive control, neutral wells = 0;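 active = mean activation of at least 80% with every replicate also reaching 80%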;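 also: 0% = neutral control wells and 100% = parthenolide positive control wells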
# esBAF inh = blocks esBAF chromatin remodeling in mouse ES cells; Bmi1-luciferase knock-in reporter, 24 h; 100% = twice the neutral-well signal; reporter increase, % at 12.5 µM; 350,000 compounds, 2% hits; AID 602393; in the data active = activation above about 40%;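 also: 0% = median of the plate's neutral control wells and 100% = double that signal; a rise in the Bmi1 reporter signal indicates esBAF inhibition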
# FXN GAA850 act = activators of GAA850 frataxin (FXN) promoter | AID 540364 | activation, % at 6 µM | HEK293 lucGAA850 FXN promoter luciferase reporter, 24 h; percent of 10 µM SAHA response | 360,000 compounds, 0.56% hits;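 active = activation above the average of all compounds screened plus 3 SD, cutoff fixed separately per campaign, cut at about 7.5% in these data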;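 also: 0% = DMSO wells and 100% = 10 µM SAHA wells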
# Wnt bcat act = activates Wnt/beta-catenin signaling in a reporter cell assay. 300,000 compounds, 1.2% hits. activator, plate reader. activation, % at 9.35 µM; in the data active = activation above about 30%, passing the limit was not always enough;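 also: 0% = neutral control wells and 100% = positive control wells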
# Starred values were filed as active, the others as inactive; ? = inconclusive; nt = no result shown.
SMILES,MITF act,esBAF inh,FXN GAA850 act,Wnt bcat act
CCCCCSc1nnc(-c2cc(Br)ccc2N)c(=O)[nH]1,nt,3,-1,-6
COc1ccc(NC(=S)N(CCc2ccc(OC)c(OC)c2)Cc2ccccn2)cc1,-10,1,1,0
O=C(Nc1ncccc1O)c1ccc2c(c1)OCO2,43,3,5,54*
C[C@@H]1CN([C@H](C)CO)C(=O)c2c(c3ccccc3n2C)-c2ccccc2CO[C@H]1CN(C)C(=O)CCN(C)C,nt,6,nt,nt
COc1cc(OC)cc(C(=O)OCC(=O)NCc2ccco2)c1,-4,-4,1,47*
N#C/C(C(=O)N1CCOCC1)=C1/SC(Cc2ccccc2Cl)C(=O)N1c1ccccc1 (centres undefined),3,nt,1,35*
O=c1nc2c(-c3ccccc3F)n[nH]n2c2ccccc12,nt,22,6,36*
Brc1ccc(OCc2nc3ccccc3[nH]2)cc1,100*,?,3,36*
CO[C@H]1CN(C)C(=O)c2cc(NC(=O)Nc3ccc4c(c3)OCO4)ccc2OC[C@H](C)NC[C@@H]1C,nt,55*,nt,nt
COCC#Cc1ccc2c(c1)O[C@@H](CN(C)Cc1ccncc1)[C@H](C)CN([C@@H](C)CO)S2(=O)=O,nt,5,nt,nt
COc1ccc(C(c2c(O)ccc3ccccc23)N2CCOCC2)c(OC)c1 (centres undefined),nt,nt,2,76*
CCOC(=O)Cc1csc(NC(=O)c2cnc3sc(C)cn3c2=O)n1,62,47*,6,3
COc1ccccc1CNC(=O)C[C@@H]1CC[C@H]2[C@H](COc3ccc(NC(=O)Nc4ccc(F)c(F)c4)cc3C(=O)N2C)O1,nt,18,nt,nt
Cc1ccccc1-c1nc2cc(NC(=O)C3CC3)ccc2o1,66,63*,4,18
COC(=O)c1ccccc1NC(=O)Nc1cc(C)ccn1,9,6,0,2
OC(c1ccc(F)c(F)c1)c1nc(-c2cccc(F)c2)cs1 (centres undefined),nt,-5,3,-2
O=C(Nc1ccc(N2CCCC2)cc1)c1cccc(Cl)c1,102*,-7,2,33*
O=C(O)CC(CN1C(=O)c2ccccc2C1=O)c1ccccc1 (centres undefined),7,-10,0,45*
CC(C)Oc1ccc(C(=O)NCCCNC(=O)c2cccnc2)cc1,-3,2,2,38*
COc1ccc(CNC(=O)Nc2cccs2)cc1OC,0,-6,2,nt
COc1ccc(-c2coc3cc(OC4OC(CO)C(O)C(O)C4O)ccc3c2=O)cc1 (centres undefined),71,26,4,41*
O=C(NCc1cccs1)c1cc(-c2ccccc2)on1,99*,40,3,nt
CCCNC(=O)C[C@H]1C[C@H]2c3cc(NS(C)(=O)=O)ccc3O[C@H]2[C@@H](CO)O1,nt,3,nt,nt
CN1CCc2c(sc3c2C(=O)NC(c2ccccn2)N3)C1 (centres undefined),nt,4,-3,nt
Cc1ccc(-c2cnc3c(c2)C(=O)N([C@@H](C)CO)C[C@@H](C)[C@@H](CN(C)C(=O)c2ccccc2)O3)cc1,nt,1,nt,nt
SMILES,MITF act,esBAF inh,FXN GAA850 act,Wnt bcat act
CCC1CCc2c(sc(NC(=O)c3ccco3)c2C(N)=O)C1 (centres undefined),nt,60*,4,37*
Cc1ccsc1C(=O)Nc1ccc(OCc2ccccc2)cc1,55,54*,2,17
O=C(Nc1ccc2c(c1)OCO2)c1c(Cl)nc2sccn12,94*,49*,6,nt
O=C(NCCCCNC(=O)c1ccccc1Cl)c1ccccc1Cl,2,-1,0,-1
C[C@H](CO)N1C[C@H](C)[C@@H](CN(C)C(=O)Nc2ccccc2)Oc2ccc(NC(=O)Nc3cccc4ccccc34)cc2CC1=O,nt,2,nt,nt
Nc1c(-c2ccc(Cl)cc2)cnn1-c1ccccc1,92*,31,5,?
C=CCn1c(=NC(=O)c2cccc(N3C(=O)CCC3=O)c2)sc2cccc(OC)c21,11,-5,-1,1
C(=C\c1nc(-c2ccccc2)no1)/c1ccccc1,42,8,6,24
COc1ccc(S(=O)(=O)N[C@@H]2CC[C@H](CCn3cc(-c4cccc(F)c4)nn3)O[C@H]2CO)cc1,nt,7,nt,nt
Cc1ccc(C)c(CSc2nnc(-c3ccccn3)n2N)c1,nt,9,0,-4
COc1ccc(Oc2ccc(C(F)(F)F)cc2N)cc1,52,43*,2,8
c1ccc(NCc2cccnc2)cc1,12,-5,-3,nt
CCOc1ccccc1N1CC(C(=O)NCCC2=CCCCC2)CC1=O (centres undefined),59,46*,0,0
Cc1nc(NC(=O)c2ccccc2)sc1-c1csc(N)n1,-2,53*,0,?
Cc1cccc(/C=N/Nc2nncc3ccccc23)c1,67,-11,1,6
CC(=O)c1c(C)[nH]c(C(=O)NCCc2cccc(C)c2)c1C,64,75*,2,9
